# Most compounds without a hit are left out; they make up all but 19% or so of the library.
# ELG1 repair inh – qHTS screen for small molecules that inhibit ELG1-dependent DNA repair in human embryonic kidney (HEK293T) cells expressing luciferase-tagged ELG1 | HEK293T ELG1-luciferase reporter, luminescence, 16 h; DNA damage induced by 5-fluorouridine | Potency, µM (highest dose often 46.1 µM), for inactives: top-dose activity change, negative = inhibition, usual class: inhibitors | 2.3% of 330,000 active; note: potency is the fitted concentration of half-maximal effect; nearly all actives have a fitted effect of over 55% in size
#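 Reporter activity after DNA damage by 5-fluorouridine is monitored. Compound-treated cells incubate 16 hr at 37 °C, then ONE-Glo is added for 30 min before luminescence reading.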
# Giardia killer – Small Molecules that selectively kill Giardia lamblia: qHTS; activity change, % at 7.66 µM, hits read low; Giardia lamblia trophozoite viability; 0.15% of 340,000 active; in the data active = activity change below about -80%; inconclusive = between about -30% and that limit;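 note: parasites exposed to compound for two days anaerobically before the ATP read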
#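 ATP-content bioluminescence gauges trophozoite survival. Cells (100/well) receive compound and incubate anaerobically for 48 hrs at 37 deg C; detection reagent follows for 15-30 min at room temperature.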
# IL-1B inflam inh – qHTS for Inhibitors of Inflammasome Signaling: IL-1-beta AlphaLISA Primary Screen. THP-1 LPS/ATP IL-1B secretion, AlphaLISA, 16 h; active compounds read low. activity change, % at 57.5 µM. 4.7% of 360,000 active. AID 743279, 2014; in the data active = activity change below about -50%; inconclusive = mostly about -30% to -49%
#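 THP-1 cells pretreated 1 hr with compounds (up to 57.5 uM final), then stimulated with LPS (250 ng/mL final) plus ATP (1.25 mM final); secreted IL-1B measured by AlphaLISA after 16 hr, decreased signal indicating inhibition.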
# DT40 TDP1 no CPT – qHTS for Inhibitors of human tyrosyl-DNA phosphodiesterase 1 (TDP1): qHTS in cells in absence of CPT; DT40 Tdp1-/- hTDP1 cells, no CPT, ATP luminescence, 48 h; AID 686978, 2013; Potency, µM (doses to about 46.2 µM), for the others: at the top dose activity change, negative = growth inhibition, hits mostly inhibitors; 15% of 420,000 active; note: potency is the fitted concentration of half-maximal effect; nearly all actives have a fitted effect of over 55% in size
#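 Growth kinetics read by CellTiter-Glo luminescence after ≥48 hr at 37 °C. Cells: DT40 Tdp1-/- stably carrying human TDP1, 400 per well, compound exposure in the absence of CPT (DMSO vehicle).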
# TDP1 block – qHTS Assay for Inhibitors of Tyrosyl-DNA Phosphodiesterase (TDP1); Tyrosyl-DNA phosphodiesterase 1 (Homo sapiens), Q9NUW8; recombinant TDP1, AlphaScreen DNA substrate cleavage; Potency, µM (top dose mostly 130 µM), without a hit: top-dose activity change, negative = inhibition, actives largely listed as inhibitors; 0.28% of 350,000 active; AID 485290, 2010; note: potency is the fitted concentration of half-maximal effect; nearly all actives have a fitted effect of over 40% in size
# Target sequence (Q9NUW8 whole entry, looked up): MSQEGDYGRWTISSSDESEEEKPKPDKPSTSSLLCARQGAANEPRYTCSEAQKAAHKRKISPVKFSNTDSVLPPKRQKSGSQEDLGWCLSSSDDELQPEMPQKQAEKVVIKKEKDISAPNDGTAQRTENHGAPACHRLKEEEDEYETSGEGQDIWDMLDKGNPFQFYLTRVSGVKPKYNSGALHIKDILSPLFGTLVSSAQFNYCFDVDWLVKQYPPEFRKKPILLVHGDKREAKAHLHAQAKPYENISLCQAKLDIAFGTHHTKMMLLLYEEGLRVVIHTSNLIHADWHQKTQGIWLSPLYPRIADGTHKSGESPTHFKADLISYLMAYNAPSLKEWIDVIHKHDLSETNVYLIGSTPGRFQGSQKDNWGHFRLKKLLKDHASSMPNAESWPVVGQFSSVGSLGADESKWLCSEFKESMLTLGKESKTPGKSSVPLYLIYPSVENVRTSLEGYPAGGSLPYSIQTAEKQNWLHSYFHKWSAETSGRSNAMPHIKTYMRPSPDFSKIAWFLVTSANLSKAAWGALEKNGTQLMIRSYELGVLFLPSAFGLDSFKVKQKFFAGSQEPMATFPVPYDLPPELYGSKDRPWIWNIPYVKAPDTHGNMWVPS
#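 Recombinant human Tdp1 (E. coli-expressed, 1 nM final) preincubated with compounds 15 min at room temperature, then 5'-biotin/3'-phosphotyrosine-FITC DNA substrate (15 nM final) added for 5 min. AlphaScreen beads (10 ug/ml final) added 10 min; cleavage lowers signal.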
# TDP1 cell CPT – qHTS for Inhibitors of human tyrosyl-DNA phosphodiesterase 1 (TDP1): qHTS in cells in presence of CPT; AID 686979, 2013; 12% of 420,000 active; Potency, µM (doses to about 46.2 µM), without a hit: at the highest dose activity change, negative = growth inhibition, actives largely listed as inhibitors; chicken DT40 Tdp1-/-;hTDP1 cells + 20 nM CPT, ATP luminescence, 48 h; note: potency is the fitted concentration of half-maximal effect; nearly all actives have a fitted effect of over 55% in size
#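 Chicken DT40 Tdp1-/- cells complemented with human TDP1, 400 cells/well, exposed to compounds plus 20 nM camptothecin for at least 48 h at 37 C; viability read as ATP content by CellTiter-Glo luminescence.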
# An asterisk follows results filed as active; i = inactive; ? = inconclusive; · = not tested or not shown; [ ] = another dose, or the depositor's remark. Unless noted, calls come from the whole dose curve; as a rule, active = well fitted curve in the direction sought with a large enough effect; inconclusive = small, poorly fitted or top-dose-only effect, or another doubt; inactive = no such curve, though single readings can be large; an effect the other way counts as inactive or inconclusive. % is set by controls: 0 for no effect and ±100 for the full control effect.
SMILES,ELG1 repair inh,Giardia killer,IL-1B inflam inh,DT40 TDP1 no CPT,TDP1 block,TDP1 cell CPT
COc1ccc(-c2cc(C(F)(F)F)n3nc(C(=O)Nc4c(C)n(C)n(-c5ccccc5)c4=O)cc3n2)cc1,-15%,-21,-1,-18%,5%,-4%
Cc1ccc(CCNC(=O)c2cc(Nc3ccc(C)c(C)c3)nc3ccccc23)cc1,·,·,·,?,3%,-21%
Cc1cc(C(=O)CSc2nnc(-c3ccccc3)n2-c2ccccc2)c(C)n1-c1ncn[nH]1,?,-6,35,-7%,-11%,-2%
Cc1cc(/C=C(\C#N)C(=O)Nc2ccccc2)c(C)n1-c1cccnc1,?,2,-76*,?,1%,?
O=C(Nc1ccc(S(=O)(=O)N2CCCC2)cc1)c1ccccc1,-12%,0,-24,23µM*,0%,-28%
Cc1cc2nc(-c3ccc(Cl)cc3)c(CC(C)(C)C)n2c(C)c1Br,·,·,10,?,·,15µM*
CNc1ccc(N=Nc2cccc3ncccc23)cc1,·,-6,-54*,?,·,?
Cc1c(CCOC(=O)c2cccc([N+](=O)[O-])c2)sc[n+]1CC(=O)c1ccccc1,?,6,-3,?,0%,8.2µM*
CCOC(=O)C1=C(c2ccccc2)OC(N)=C(C#N)C1c1ccncc1 (stereo not drawn),6%,4,-15,?,2%,23µM*
OC(CN1CCCCC1)c1cc(-c2ccccc2)on1 (stereo not drawn),·,·,·,-4%,·,13%
C=CCNC(=S)N1CCC(Cc2ccccc2)CC1,-5%,5,12,?,2%,?
CCS(=O)(=O)c1ncc(N(Cc2ccco2)Cc2ccccc2F)c(C(=O)Nc2cccc(Cl)c2)n1,·,·,·,?,3%,?
Cc1nn(-c2ccccc2)c2[nH]c(=O)c(CNCc3ccc4c(c3)OCO4)cc12,-14%,14,-15,15µM*,11%,18µM*
O=C(CCn1c(=O)c2cccn2c2ccc(F)cc21)NCc1ccccc1F,·,·,·,?,-6%,?
COc1cc(OC)cc(C(=O)NNC(=O)CCC(=O)c2cccs2)c1,5%,-6,i,5%,2%,1%
CCN(Cc1ccc(OC)c(F)c1)C(=O)CCl,?,-7,-96*,4.1µM*,5%,4.1µM*
Cc1cccc(N2CCN(C(=O)c3cc4c(=O)n(C)c5ccccc5c4s3)CC2)c1C,·,·,·,5.8µM*,2%,?
CCc1ccc(NC(=O)CSc2nc(=O)n(Cc3cccnc3)c3c2CCC3)cc1,·,·,·,16µM*,3%,?
Cc1cc2ncc(S(=O)(=O)c3ccccc3)c(N)n2n1,3%,-13,3,-10%,6%,-4%
O=C1CC(Sc2nnnn2-c2ccccc2)C(=O)N1c1cccc(Cl)c1 (stereo not drawn),3%,-9,-7,3.7µM*,3%,1.3µM*
O=C(O)c1nn(Cc2csc(-c3ccccc3)n2)c(=O)c2ccccc12,24%,-27,5,12µM*,7%,?
CSc1cccc(-n2cc(-c3ccc4c(c3)OCO4)[nH]c2=O)c1,?,15,-14,5.2µM*,8%,4.6µM*
O=C(CCn1cnc2ccccc2c1=O)NCc1ccccc1,·,·,·,-16%,0%,?
C[C@@H]1COC(=O)[C@H](CC(=O)OC(C)(C)C)C/C=C\C[C@H](CC(=O)N(CCO)Cc2ccccc2)C(=O)N1,13%,-1,-4,-16%,1%,-15%
CC(C)C(CCNCc1ccccn1)c1ccc(Cl)cc1 (stereo not drawn),?,-26,·,13µM*,·,?
SMILES,ELG1 repair inh,Giardia killer,IL-1B inflam inh,DT40 TDP1 no CPT,TDP1 block,TDP1 cell CPT
CC1(C)CN(C2CCCCC2)C(=O)[C@H]1CC(=O)Nc1ccc(Br)cc1,·,·,-28,18µM*,·,?
CCn1c(CSCc2ccc(Cl)cc2)nnc1SCC(=O)Nc1cccc(C(=O)O)c1,1%,46,1,-1%,5%,11%
Cc1ccc(Cc2nc3ccccc3n2C(CCc2ccccc2)c2nc3ccccc3[nH]2)cc1 (stereo not drawn),·,·,-69*,18µM*,·,?
COc1ccccc1C1CCN(C(=O)C2CCCCC2)CC1,?,15,-10,?,·,?
N#Cc1nc(NCCCCO)nc(Nc2ccccc2)n1,·,·,·,·,10%,·
Cc1ccc(Cl)c2sc(N3CCN(C(=O)C4CC4)CC3)nc12,·,·,·,?,-3%,-6%
COc1cc(Nc2nc3ccccc3nc2NS(=O)(=O)c2ccc([N+](=O)[O-])cc2)cc(OC)c1OC,16µM*,-6,-12,?,8%,10µM*
CC(C)N=C(N)N=C(N)Nc1ccc(Cl)cc1,3%,-23,?,9.2µM*,·,26µM*
Nc1cc2c(cc1Br)-c1ccccc1C2=NO,·,28,-105*,?,·,26µM*
Cc1ccccc1-n1nc(C)c2cc(C(=O)N3CCN(S(=O)(=O)c4ccc(F)cc4)CC3)sc21,?,-14,-10,18µM*,-2%,10µM*
C[C@@H]1ON(C)[C@H]2C[C@H]3c4[nH]c5ccc(-c6ccc7c(c6)OCO7)cc5c4CCN3C(=O)[C@@H]12,·,·,0,9.2µM*,·,13µM*
O=C(CC1N=C2c3ccccc3N=C(SCc3ccccc3Cl)N2C1=O)NCCc1ccccc1 (stereo not drawn),·,·,·,?,8%,?
CCCn1cc2c(c1-c1cccc(C)c1)c(=O)n(C)c(=O)n2C,5%,8,7,?,-1%,?
CN(C)S(=O)(=O)c1cccc(NC(=O)COc2ccccc2C(=O)NCc2ccccc2)c1,?,-10,-7,?,2%,16µM*
COc1ccc(C(=O)COC(=O)CNC(=O)c2ccccc2)cc1F,2%,-4,9,-13%,3%,3%

# Screens from PubChem.
